In PubChem BioAssay (NCI):
Several values for one entry are separate records, joined by “and”; a condition that tells them apart may be missing. Equal values may be shown once. This is part of a sample that, as a whole, favours compounds with a hit. Of some 83,000 tested, about 20% had one in any assay.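 The test compound was applied at a single concentration to cells in 96-well plates for 48 hours, and percent growth was recorded.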 Activity calls are given as the source filed them. The calls were made as follows: active = growth percent below 10; inactive = the rest.

Each compound was assayed on HOP-62 NSCLC (assay: NCI-60 one-dose screen, 48 h (100 = growth as untreated, 0 = no growth, -100 = all killed)). Conditions: 10 µM unless noted.

Structure (SMILES)	growth
ON=C1CCCCCCCC1	104% (inactive)
CCOC(=O)N(O)c1ccc(/C=C/c2ccccc2)cc1	66.5% (inactive)
O=S(=O)(O)c1ccc(N=Nc2ccc(N=Nc3cccc4ccccc34)c(S(=O)(=O)O)c2)cc1	107% (inactive)
COc1ccc(-c2nn3c(-c4cc(F)c(Cl)cc4Cl)nnc3s2)cc1	30.6% (inactive)
CCc1c2c(nc3ccc(OCc4ccc(B5OC(C)(C)C(C)(C)O5)cc4)cc13)-c1cc3c(c(=O)n1C2)COC(=O)[C@]3(O)CC	-4.19% (active)
O=C(O)c1ccccc1Cc1ccc(F)c2ccccc12	94.3% (inactive) and 109% (inactive)
CCCCC1COc2cccc3c2N1C=C/C3=C\C(=O)N(C)c1cccc(Cl)c1 (stereo not drawn)	109% (inactive)
COc1ccc(/C=C2\COc3ccc(O)c(O)c3C2=O)c(OC)c1OC	17.7% (inactive)
CC12OC(CC(O)C1O)n1c3ccccc3c3c4c(c5c6ccccc6n2c5c31)C(=O)N(CCN1CCOCC1)C4=O (stereo not drawn)	-11.7% (active)
COc1ccc(/C=N/C2=C(C#N)C(c3ccccc3)c3c(ccc4ccccc34)O2)cc1 (stereo not drawn)	35.5% (inactive)
COc1ccc(-c2cc3cnc4ccccc4c3oc2=O)cc1	105% (inactive)
O=C(/C=C/c1ccc(F)cc1)Nc1ncc(Cc2ccc(F)cc2)s1	39% (inactive)
COc1cc(/C=C2\CCC/C(=C\c3cc(CN4CCCC4)c(O)c(OC)c3)C2=O)cc(CN2CCCC2)c1O	102% (inactive)
CN(C)CCCn1c2c(c3ccc(N4CCNCC4)cc3c1=O)C(=O)c1ccccc1-2	-34.7% (active)
C=CCOc1ccc(/C=C2\SC(=S)N(CCc3ccc(O)cc3)C2=O)cc1	106% (inactive)
CCOC(=O)C1=C(C)N=C2SC=C(c3ccc(F)cc3)N2[C@H]1c1cn(-c2ccccc2)nc1-c1ccc(Cl)cc1	86.8% (inactive)
COc1ccc(/C=N/NC(=O)CN2CCN(c3cc4c(cc3F)c(=O)c(C(=O)O)cn4C3CC3)CC2)cc1O	98.9% (inactive)
COc1cccc(C2C(C#N)=C(N)Oc3cc(OCCCCCC[P+](c4ccccc4)(c4ccccc4)c4ccccc4)ccc32)c1 (stereo not drawn)	-39% (active)
Cc1nn(-c2nc(-c3cc4ccccc4oc3=O)cs2)c(C)c1N=Nc1ccccc1	102% (inactive)

Structure (SMILES)	growth
Cn1cc2c(=O)nc3c(-c4nc5ccccc5[nH]4)n[nH]n3c2n1	73% (inactive)
O=C1c2cccc3cccc(c23)C(=O)N1N1C(=O)c2cccc3c(N4CCNCC4)ccc(c23)C1=O	88.9% (inactive)
Cc1nc2sc(C(=O)Nc3cccc4ncccc34)c(N)c2cc1C(C)O (stereo not drawn)	68.1% (inactive)
CCOC(=O)c1nc2c3ccccc3cnn2c1C(=O)c1ccc(OC)cc1	77.4% (inactive)
O=C1/C(=C/c2ccccc2[N+](=O)[O-])Cc2ccccc21	57.6% (inactive) and 32.8% (inactive)
COc1cc(/C=C2/C=C(c3ccc(C(C)(C)C)cc3)N(CCc3ccc(S(N)(=O)=O)cc3)C2=O)cc(OC)c1OC	77% (inactive)
COC(=O)N/N=C/c1c[n+]([O-])c2ccccc2[n+]1[O-]	22.7% (inactive)
Cc1nc(-n2[nH]c(=O)ccc2=O)sc1N=Nc1ccccc1	94.3% (inactive)
CC1(Cc2ccccc2)CC2=C(C(=O)O1)C(c1ccccc1)NC(=O)N2 (stereo not drawn)	97.4% (inactive)
Cc1ccc(/C=C/c2c(C(=O)/C=C/c3ccccc3)c(C)nc3ccccc23)cc1	-18% (active)
CC1=C2[C@@H](CC1)[C@]1(C)O[C@@](C3CC3)(C[C@H]1OC(=O)CO)[C@H]2OC(=O)/C=C/c1ccccc1	89.6% (inactive)
COc1ccc(S(=O)(=O)Nc2cc(Sc3cccc4cccnc34)c(O)c3ccccc23)cc1	45.8% (inactive)
CCN(CC)CCCN1C(=O)c2c(c(C)c3c(oc4cc(OC)ccc43)c2C)C1=O	109% (inactive)
CN1Cn2c(ccc2C(F)(F)F)C(=O)CS1(=O)=O	100% (inactive)
O=c1cc(N/N=C/c2ccc(F)cc2)c2cc(Cl)ccc2[nH]1	95% (inactive)
Cc1cccc(-c2nnc(SCC(=O)Nc3ncc(Cc4ccccc4)s3)n2N2C(=O)CSC2=S)c1	30.3% (inactive)
COc1ccc(/C(C)=C(\c2ccc(OCCN3CCCCCC3)cc2)c2ccc(OC(=O)C3CCCCC3)cc2)cc1	-73.4% (active)
COc1ccc2c(c1)c(C(=O)c1nc(-c3cn(C)c4ccccc34)no1)cn2C	92.5% (inactive)
CCOC(=O)c1nnn(Cc2cc(=O)oc3c2ccc2ccccc23)c1C	106% (inactive)
